Results filed as inconclusive are left out. Active and inactive are the calls of the source. The calls were made as follows: active = hit-call score of the fitted dose curve at least 0.9, where 1 is the maximum; inconclusive = response in the unintended direction; inactive = score below 0.9.
Columns and labels:
[1] = ATG_XTT_Cytotoxicity: Cytotoxicity Assessment in the Attagene TRANS-FACTORIAL HepG2 Assay (AID 2283584)
Procedure, shortened: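 HepG2 cells transiently transfected with GAL4-UAS multiple reporter units, dosed 24 h; cytotoxicity read by XTT as loss of signal versus DMSO baseline.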

[2] = target: Cellular tumor antigen p53 (Homo sapiens) (UniProt P04637); assay: TOX21_p53_BLA_p2_ratio: Tox21 HCT-116 p53 Agonism Beta-lactamase Assay, Ratio, Phase 2 (AID 2283592)
Chain of Cellular tumor antigen p53 (Homo sapiens) (P04637 whole entry, looked up): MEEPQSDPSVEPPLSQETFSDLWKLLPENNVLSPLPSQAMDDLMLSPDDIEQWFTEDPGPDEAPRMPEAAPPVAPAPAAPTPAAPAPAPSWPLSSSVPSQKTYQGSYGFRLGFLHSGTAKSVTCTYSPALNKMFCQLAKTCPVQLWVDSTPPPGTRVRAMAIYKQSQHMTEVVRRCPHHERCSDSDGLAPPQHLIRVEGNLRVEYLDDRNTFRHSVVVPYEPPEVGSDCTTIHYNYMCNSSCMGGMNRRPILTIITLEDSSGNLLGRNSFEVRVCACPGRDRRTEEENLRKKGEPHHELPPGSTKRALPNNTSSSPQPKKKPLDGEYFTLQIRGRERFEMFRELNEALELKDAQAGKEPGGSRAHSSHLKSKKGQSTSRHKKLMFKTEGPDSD
Procedure, shortened: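 First, HCT116 reporter cells settle for 5 h at 37C. Next, DMSO compound solutions are pinned in (217-fold dilution) and left 16 h. Finally, CCF4-AM substrate is loaded 2 h at room temperature and the 460/530 nm ratio read.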

[3] = TOX21_p53_BLA_p4_viability: Viability Assessment in the Tox21 HCT-116 p53 Agonism Beta-lactamase Assay, Phase 4 (AID 2283597);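 also: hits lower the luminescence signal meaning cytotoxicity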
Procedure, shortened: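 4000 HCT116 cells per well; 5 h attachment; compounds from DMSO, 217-fold dilution; 16 h at 37C. Then CCF4-AM, 2 h RT, followed by CellTiter-Glo, 30 min RT, luminescence. Decrease = cytotoxicity.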

[4] = target: Cellular tumor antigen p53 (Homo sapiens) (UniProt P04637); assay: TOX21_p53_BLA_p5_ratio: Tox21 HCT-116 p53 Agonism Beta-lactamase Assay, Ratio, Phase 5 (AID 2283599)
Procedure, shortened: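 HCT-116 p53-bla cells (4000/well) plated 5 h, dosed with compound (217-fold DMSO dilution) for 16 h at 37 C; CCF4-AM substrate 2 h at room temperature. Activity is the 460/530 nm emission ratio (405 nm excitation), fitted in gain-of-signal direction versus DMSO.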

[5] = TOX21_p53_BLA_p5_viability: Viability Assessment in the Tox21 HCT-116 p53 Agonism Beta-lactamase Assay, Phase 5 (AID 2283600)
Procedure, shortened: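 Decreased CellTiter-Glo luminescence denotes lost viability. Exposure: 16 h at 37C, 5% CO2, with compounds from DMSO stocks diluted 217-fold in wells of 4000 cells.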

[6] = target: Cellular tumor antigen p53 (Homo sapiens) (UniProt P04637); assay: TOX21_p53_BLA_p3_ratio: Tox21 HCT-116 p53 Agonism Beta-lactamase Assay, Ratio, Phase 3 (AID 2283596)
Procedure, shortened: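 Cells were seeded at 4000/well, rested 5 h at 37C, then dosed with DMSO compound solutions (217-fold dilution) for 16 h. CCF4-AM substrate was loaded for 2 h at room temperature, and the 460/530 nm emission ratio was fitted for gain of signal versus DMSO.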

[7] = TOX21_p53_BLA_p3_viability: Viability Assessment in the Tox21 HCT-116 p53 Agonism Beta-lactamase Assay, Phase 3 (AID 2283593);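 also: cells exposed to compound for 16 h before reading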
Procedure, shortened: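 HCT116 cells, 4000/well, dosed 5 h after plating by pin transfer (217-fold dilution from DMSO stock) and incubated 16 h at 37C, 5% CO2. Viability read as ATP luminescence with CellTiter-Glo after 30 min at room temperature.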

[8] = target: Cellular tumor antigen p53 (Homo sapiens) (UniProt P04637); assay: TOX21_p53_BLA_p4_ratio: Tox21 HCT-116 p53 Agonism Beta-lactamase Assay, Ratio, Phase 4 (AID 2283601)
Procedure, shortened: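 HCT-116 p53 beta-lactamase reporter cells (4000/well) preincubated 5 h, then compound (217-fold dilution of DMSO stock) for 16 h at 37C. CCF4-AM substrate added 2 h at room temperature; 460/530 nm emission ratio fitted upward versus DMSO.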

[9] = TOX21_p53_BLA_p2_viability: Viability Assessment in the Tox21 HCT-116 p53 Agonism Beta-lactamase Assay, Phase 2 (AID 2283591);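 also: actives lower the ATP signal meaning cytotoxicity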
Procedure, shortened: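 HCT116 p53-bla cells, 4000/well, dosed after 5 h plating (217-fold dilution of DMSO stocks) and incubated 16 h at 37C. Viability taken as cellular ATP by CellTiter-Glo luminescence after 30 min RT; signal loss marks cytotoxicity.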

Measured: outcome

CCCCC(CC)COCCC#N (stereo unspecified)
inactive: [1] | [2] | [3] | [4] | [5]

C=CC(C)(O)CCC=C(C)CCC=C(C)C (stereo unspecified)
inactive: [1] | [2] | [6] | [4]

COc1ccc(Cl)cc1C
inactive: [1] | [2] | [6] | [4]

CCC(=O)/C=C/C1C(C)=CCCC1(C)C (stereo unspecified)
inactive: [1] | [2] | [7] | [6] | [4] | [8]

O=C(O)C[C@H](O)C[C@H](O)/C=C/c1c(C2CC2)nc2ccccc2c1-c1ccc(F)cc1
inactive: [1] | [2] | [6] | [3] | [4] | [5] | [8]

CCCCN
inactive: [1] | [7] | [6] | [3] | [4]

Cc1ccc2ccccc2n1
inactive: [1] | [2] | [7] | [6] | [4] | [8]

O=C1O[C@@H]2[C@@H](O)[C@H](O)O[C@@H]2[C@H]1O
inactive: [1] | [2] | [6] | [3] | [4] | [5] | [8]

Cc1ccc(C=O)s1
inactive: [1] | [2] | [7] | [3] | [4] | [8]

CC(=O)c1c(C)cc(C(C)(C)C)cc1C
inactive: [1] | [2] | [7] | [3] | [4] | [5] | [8]

COC(C(=O)O)c1ccccc1 (stereo unspecified)
inactive: [1] | [2] | [3]

CC(C=O)Cc1ccc(C(C)C)cc1 (stereo unspecified)
inactive: [1] | [3] | [4]

C=C(C)C(=O)O[C@H]1C[C@@H]2CC[C@@]1(C)C2(C)C
inactive: [9] | [2] | [7] | [6] | [4] | [8]

c1cc(C(c2ccc(OCC3CO3)cc2)c2ccc(OCC3CO3)cc2)ccc1OCC1CO1 (stereo unspecified)
inactive: [9] | [7] | [3] | [5]

CC(C)[C@H]1CC[C@@H](C)CC1=O
inactive: [9] | [2] | [7] | [4]

O=S(=O)(O)c1cccc2c(S(=O)(=O)O)cccc12
inactive: [1] | [6] | [3] | [8]

From PubChem BioAssay (EPA / NIEHS)
